Drawing on the supplement of paper PMC8047044, this text covers neurite formation score for 40 molecules.

Values joined by “and” are separate entries in the source; they are usually repeats but may differ in a detail not shown here. Identical values can stand only once. Counter-ions that a name gives are not always drawn.

The experiment relates to Neuro-2a. The experiment can be described thus: neurite formation score, plate-normalized to DMSO control mean 5.04 (score (0-8 scale)); higher = more or longer neurites. Conditions: 1 µM. The procedure:
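Neuro-2a mouse neuroblastoma cells in PLL-coated 96-well plates were pre-treated for 1 h in DMEM(+) with each kinase inhibitor at 1 µM, then switched to serum-free DMEM(-) with inhibitor to induce neurite outgrowth and fixed about 2-3 h later. Three blinded observers scored neurite formation from 0 (no neurites) to 8 (long neurites on almost all cells).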
In turn, `CN1CCN(c2cccc(Nc3nc4c(-c5ccc(S(C)(=O)=O)cc5)cccn4n3)c2)CC1` came in with a neurite formation score of 4.69. For `CCS(=O)(=O)Nc1ccc2[nH]c(O)c(C(=Nc3ccc(CN4CCCCC4)cc3)c3ccccc3)c2c1` [Hesperadin] the value was 1.02; for `CC1=C(C(=O)Nc2cc3cn[nH]c3cc2F)C(c2ccc(C(F)(F)F)cc2)CC(=O)N1` (stereo not given), 0.236; for `COc1cc2c(N3CCN(C(=O)Nc4ccc(OC(C)C)cc4)CC3)ncnc2cc1OCCCN1CCCCC1` [Tandutinib (MLN518)], 5.29.

`CNC(=O)c1cc(Oc2ccc(NC(=O)Nc3cc(C(C)(C)C)nn3-c3ccc4ncccc4c3)c(F)c2)ccn1` [DCC-2036 (Rebastinib)] gave a neurite formation score of 1.29. The figure for `O=c1cc(N2CCOCC2)oc2c(-c3ccccc3)cccc12` is 5.24; for `Cc1ccccc1CN1C2=NCCN2C(=O)C2=C1CCN(Cc1ccccc1)C2` it is 4.63; for `N#Cc1c(NC(=O)c2cccc3ccccc23)sc2c1CCCC2` it is 0.543. On to `c1cn2cc(-c3ccc4cn[nH]c4c3)nc(Nc3ccc(N4CCOCC4)cc3)c2n1`, for which the neurite formation score is 4.54. Turning to `NC1(C(=O)N[C@@H](CCO)c2ccc(Cl)cc2)CCN(c2ncnc3[nH]ccc23)CC1`, the neurite formation score worked out at 5.57. The figure for `NC(=O)c1cccc(-c2cc(Nc3ccc(OC(F)(F)F)cc3)ncn2)c1` is 5.14; for `Cc1ccc(NC(=O)c2ccc(CN3CCN(C)CC3)cc2)cc1Nc1nccc(-c2cccnc2)n1` [Imatinib (STI571)] it is 4.54; for `Nc1ncnc2c1c(-c1cnc3[nH]ccc3c1)nn2C1CCCC1` it is 3.21.

`CCOc1ccn(-c2ccc(F)cc2)c(=O)c1C(=O)Nc1ccc(Oc2ccnc(N)c2Cl)c(F)c1` returned a neurite formation score of 5.24. `CC(=O)Nc1cccc(-n2c(=O)n(C3CC3)c(=O)c3c(Nc4ccc(I)cc4F)n(C)c(=O)c(C)c32)c1` [Trametinib DMSO solvate] yielded a neurite formation score of 5.02. The figure for `CN1CC[C@H](c2c(O)cc(O)c3c(=O)cc(-c4ccccc4Cl)oc23)[C@H](O)C1` [Flavopiridol hydrochloride] is 4.47. The figure for `C=CC(=O)Nc1cccc(Nc2nc(Nc3ccc(NC4CN(CCF)C4)cc3OC)ncc2C(F)(F)F)c1` is 4.88. `C=CC(=O)N1CCC[C@@H](n2nc(-c3ccc(Oc4ccccc4)cc3)c3c(N)ncnc32)C1` yielded a neurite formation score of 3.24. For `COc1cc(Nc2nc3ccccc3nc2NS(=O)(=O)c2ccc(NC(=O)c3ccc(C)c(OC)c3)cc2)cc(OC)c1` the value was 4.57; for `CNC(=O)c1ccccc1Nc1cc(Nc2ccc(N3CCOCC3)cc2OC)ncc1C(F)(F)F`, 5.02; for `CCC(=O)Nc1cccc(Oc2nc(Nc3ccc(N4CCN(C)CC4)cc3OC)ncc2Cl)c1`, 5.63.

With `Cc1csc(-c2nnc(Nc3ccc(Oc4ncccc4-c4ccnc(N)n4)cc3)c3ccccc23)c1`, the neurite formation score amounted to 3.36. For `CN1CCN(S(=O)(=O)c2ccc(-c3cnc(N)c(C(=O)Nc4cccnc4)n3)cc2)CC1` the value was 2.88; for `CN(C)CCCn1cc(C2=C(c3c[nH]c4ccccc34)C(=O)NC2=O)c2ccccc21`, 5.24.

For `Cc1ccc(-c2csc3ncnc(SCCC(=O)O)c23)cc1`, the neurite formation score was determined as 4.02. The figure for `CS(=O)(=O)c1cccc(CNc2nc(Nc3ccc4c(c3)CCC(=O)N4)ncc2C(F)(F)F)c1` is 3.47. Consider `CN1CCN(Cc2ccc(-c3cnc4[nH]cc(-c5ccc6[nH]ccc6c5)c4c3)cc2)CC1`, for which the neurite formation score was 4.54. For `O=C1c2ccc(Nc3ccc(F)cc3F)cc2CCc2ccc(OC[C@H](O)CO)cc21` [Skepinone-L] the value was 5.02. For `N#Cc1cccc(-c2c[nH]c3ncnc(N4CCOCC4)c23)c1` the value was 5.21; for `COc1ccc2c(OCc3nnc4ccc(-c5ccccc5)nn34)ccnc2c1`, 4.54.

Take `O=C(NOC[C@H](O)CO)c1ccc(F)c(F)c1Nc1ccc(I)cc1F`: the neurite formation score came to 4.91. For `C[C@@H](Oc1cc(-c2cnn(C3CCNCC3)c2)cnc1N)c1c(Cl)ccc(F)c1Cl` [(R)-Crizotinib] the value was 4.91. The figure for `Cn1cc(C2=C(c3ccc(Cl)cc3Cl)C(=O)NC2=O)c2ccccc21` is 4.14.

The molecule `COc1cc2nccc(Oc3ccc(NC(=O)Nc4ccc(F)cc4F)c(F)c3)c2cc1OC` yielded a neurite formation score of 5.24. `COc1ccc(-c2ccc3ncc4c(c3c2)n(-c2ccc(N3CCNCC3)c(C(F)(F)F)c2)c(=O)n4C)cn1`: the neurite formation score came to 4.29. For the molecule `C[C@@H]1CCN(C(=O)CC#N)C[C@@H]1N(C)c1ncnc2[nH]ccc12`, the neurite formation score is 4.02 and 4.69. On to `Cc1nc2c(-c3cnc(N)nc3)nc(N3CCOCC3)nc2n1C(C)C`, for which the neurite formation score came to 4.02. The figure for `FC(F)(F)c1ccc(CNc2ccc(Cc3c[nH]c4ncc(Cl)cc34)cn2)cn1` [Pexidartinib (PLX3397)] is 4.54; for `CCOc1cc(C(=O)N2CCC(N3CCN(C)CC3)CC2)ccc1Nc1ncc2c(n1)N(C1CCCC1)c1ccccc1C(=O)N2C` it is 4.02; for `CC(C)(C)c1cc(NC(=O)Nc2ccc(-c3cn4c(n3)sc3cc(OCCN5CCOCC5)ccc34)cc2)no1` [Quizartinib (AC220)] it is 4.57.
